# Source: PubChem BioAssay (NCATS)
# Where “and” joins values, the source holds several entries; their conditions need not be identical. Identical values can stand only once. Results filed as inconclusive are left out. A number with no mark means an inactive call. Calls of active or inactive are those of the source. Calls follow the shape of the dose curve; as a rule, active = well fitted inhibition curve with a large enough effect; inconclusive = small, poorly fitted or top-dose-only effect; inactive = flat fitted curve, though single readings scatter.
# Legend:
# [1] = Drug repurposing screens with cells derived from glioblastoma tumor samples (AID 1345199); settings: GBM patient neurospheres viability, ATP luminescence, 48 h; also: nearly all actives have a fitted effect of over 40% in size
# Outline: (§1)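 Four patient lines of CD133+ GBM neurospheres were screened at several concentrations; hits were retested in those lines plus three slower-growing GBM lines, using 48-hour treatment and ATP-based viability.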
# [2] = test system: astro; assay: as above; settings: viability, ATP luminescence, 48 h; series mostly up to 45.9 µM
# Outline: as §1
# [3] = at 45.9 µM (top of the series), tumour line B
# [4] = at 45.9 µM (top of the series), tumour line D
# [5] = at 46.1 µM (top of the series), tumour line C
# [6] = at 46 µM (top of the series), tumour line A
# [7] = at 20 µM (top of the series), tumour line C
# [8] = at 21.2 µM (top of the series), tumour line B
# [9] = at 21.2 µM (top of the series), tumour line D
# [10] = at 21.3 µM (top of the series), tumour line A
# % is scaled to controls: 0 for no effect and ±100 for the full control effect; potency is read from the fitted curve at half-maximal effect.
SMILES,"activity, negative = cell killing [1, 3]","activity, negative = cell killing [1, 4]","activity, negative = cell killing [1, 5]",Potency ([1]; tumour line A),Potency [2],"activity, negative = cell killing [1, 6] [%]","activity, negative = cell killing [1, 7] [%]","activity, negative = cell killing [1, 8] [%]","activity, negative = cell killing [1, 9] [%]","activity, negative = cell killing [1, 10] [%]"
COc1ccc2c(=O)c(C)c(-c3ccccc3)oc2c1CN(C)C,-11.5%,-20.7%,-17.7%,20 µM (active),inactive,,,,,
NC(=O)C1c2ccccc2CCc2ccccc21,4.21%,-18.6%,-17.6%,,inactive,-34,,,,
FCOC(C(F)(F)F)C(F)(F)F,-14%,-24.3%,-24.9%,,inactive,-28,,,,
CCCCCc1ccc(C)cc1O,-7.13%,3.04%,-11.1%,,inactive,-24.1,,,,
CC(=O)Oc1cc(C(F)(F)F)ccc1C(=O)O,,,,,inactive,,-16.9,-19.3,-15.7,-29
O=C(O)CCC/C=C\C[C@@H]1[C@@H](/C=C/[C@@H](O)COc2cccc(Cl)c2)[C@H](O)C[C@@H]1O,-7.43%,0.189%,-22.5%,,inactive,-25.8,,,,
NCC[C@H](O)C(=O)N[C@@H]1C[C@H](N)[C@@H](O[C@H]2O[C@H](CN)CC[C@H]2N)[C@H](O)[C@H]1O[C@H]1O[C@H](CO)[C@@H](O)[C@H](N)[C@H]1O,-11.6%,-8.34%,-19.9%,,inactive,-19.6,,,,
CN[C@@H]1[C@@H](O[C@H]2O[C@H](CO)[C@@H](N)[C@H](O)[C@H]2O)O[C@H]2C[C@@H](N)[C@@H](O[C@H]3[C@H](O)[C@@H](O)[C@H](N)C[C@@H]3N)O[C@@H]2[C@@H]1O,,,,,inactive,,-7.39,0.663,2.67,-16.4
COC(=O)C(CN)c1c[nH]c2ccc(OC)cc12 (stereo not given),-10.3%,-14.4%,-0.904%,,inactive,-30.9,,,,
O=C1CCC(=O)N1CO,-0.626%,-0.644%,-0.827%,,inactive,-17,,,,
CC(C)=CCC/C(C)=C/CC/C(C)=C/CC/C=C(\C)CC/C=C(\C)CCC=C(C)C,2.98%,-28.8%,-15.4%,,inactive,-32.1,,,,
NC[C@@H]1CC[C@@H](N)[C@@H](O[C@H]2[C@H](O)[C@@H](O[C@H]3O[C@H](CO)[C@@H](O)[C@H](N)[C@H]3O)[C@H](N)C[C@@H]2N)O1,0.351%,3.76%,-13%,,inactive,-27.2,,,,
CCCCCCCCCCCCCCCC(=O)OC[C@H](COP(=O)([O-])OCC[N+](C)(C)C)OC(=O)CCCCCCCCCCCCCCC,-12.1%,-1.49%,-17.2%,,inactive,-32.2,,,,
CC[C@H](CC[C@@H](C)[C@H]1CC[C@H]2[C@@H]3CC=C4C[C@@H](O)CC[C@]4(C)[C@H]3CC[C@]12C)C(C)C,-10.4%,-2.23%,-13.1%,,inactive,-16.4,,,,
C[C@]12CC[C@@H]3c4ccc(O)cc4CC[C@H]3[C@@H]1CC[C@@H]2OP(=O)(O)O,-7.23%,-13%,22.6%,,inactive,-23.9,,,,
CCOC(=O)[C@@H](N)CS,-8.18%,-11.2%,1.04%,,inactive,-24.4,,,,
COC1=C(OC)C(=O)C(C/C=C(\C)CC/C=C(\C)CC/C=C(\C)CC/C=C(\C)CC/C=C(\C)CC/C=C(\C)CC/C=C(\C)CC/C=C(\C)CC/C=C(\C)CCC=C(C)C)=C(C)C1=O,2.27%,-1.65%,7.72%,,inactive,-4.78,,,,
C=N[C@@H](C(=O)N[C@@H]1C(=O)N2[C@@H]1SC(C)(C)[C@@H]2C(=O)O)c1ccccc1,-11%,-11.4%,-15.6%,,inactive,-8.19,,,,
COc1cc2c(cc1OC)[C@@H](Cc1cc(OC)c(OC)c(OC)c1)[N+](C)(CCCOC(=O)CC/C=C/CCC(=O)OCCC[N+]1(C)CCc3cc(OC)c(OC)cc3[C@H]1Cc1cc(OC)c(OC)c(OC)c1)CC2 (stereo not given in full),-17.7% and -2.67%,-12.5% and -11.6%,-14.7% and -8.1%,,inactive,-22.5,,,,
